The record followed here is paper PMC7862700, “An all-to-all approach to the identification of sequence-specific readers for epigenetic DNA modifications on cytosine”.

Holding throughout (test): DAPPL (digital affinity profiling via proximity ligation, sequencing); 10 mM Tris-HCl pH 7.5, 50 mM NaCl, 1 mM DTT, 4% glycerol, room temperature, 30 min; GST-TFs on glutathione beads, 16-mer random dsDNA library, 0.1% formaldehyde crosslink after washing; high values mean tight binding
For one test, the target named is T1, FEV (Homo sapiens, UniProt Q99581 1-238).
T1 sequence: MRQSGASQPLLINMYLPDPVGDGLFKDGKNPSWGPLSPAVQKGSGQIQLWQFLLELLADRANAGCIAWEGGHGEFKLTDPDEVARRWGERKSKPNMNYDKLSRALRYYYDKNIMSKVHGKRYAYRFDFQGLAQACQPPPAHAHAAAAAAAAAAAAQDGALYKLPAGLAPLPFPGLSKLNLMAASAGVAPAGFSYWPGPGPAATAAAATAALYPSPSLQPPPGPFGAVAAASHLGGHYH
Particulars: protein: recombinant; tags: N-terminal GST; dsDNA, one strand shown. The method, boiled down: (§1)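 Binding signal is given per hexamer as its read frequency for a factor divided by its frequency in the tag-only sample. GST-fused human transcription factors were expressed in yeast, captured on glutathione beads, barcoded with DNA and pooled with that sample, then incubated with 200 nmole of a 16-mer random double-stranded DNA library in Tris/NaCl/DTT/glycerol buffer for 30 min at room temperature. The pools were then washed, crosslinked, proximity-ligated, amplified by PCR and sequenced on an Illumina NextSeq500.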

For another test, the target named is ETV5 (Homo sapiens, UniProt P41161 1-510). Particulars: protein: recombinant; tags: N-terminal GST; dsDNA, one strand shown. The method, boiled down:
as §1

For the next test, the target named is HSF1 (Homo sapiens, UniProt Q00613 1-529). Particulars: protein: recombinant; tags: N-terminal GST; chain copies: 3; dsDNA, one strand shown. The essentials:
as §1

For the next test, the target named is T2, SPIC (Homo sapiens, UniProt Q8N5J4 1-248).
T2 sequence: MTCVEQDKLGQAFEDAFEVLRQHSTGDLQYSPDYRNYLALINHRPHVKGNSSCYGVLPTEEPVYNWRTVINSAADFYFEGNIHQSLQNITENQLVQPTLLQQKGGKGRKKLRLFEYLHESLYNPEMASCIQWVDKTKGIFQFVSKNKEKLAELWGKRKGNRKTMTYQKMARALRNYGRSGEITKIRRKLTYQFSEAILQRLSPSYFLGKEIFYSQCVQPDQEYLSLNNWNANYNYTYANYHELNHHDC
Particulars: protein: recombinant; tags: N-terminal GST; dsDNA, one strand shown. The method, boiled down: as §1

Another test addresses ELF4 (Homo sapiens, UniProt Q99607 1-663). Particulars: protein: recombinant; tags: N-terminal GST; dsDNA, one strand shown. The method, boiled down:
as §1

A further test concerns the target T3, ELK4 (Homo sapiens, UniProt P28324-2 1-405).
T3 sequence: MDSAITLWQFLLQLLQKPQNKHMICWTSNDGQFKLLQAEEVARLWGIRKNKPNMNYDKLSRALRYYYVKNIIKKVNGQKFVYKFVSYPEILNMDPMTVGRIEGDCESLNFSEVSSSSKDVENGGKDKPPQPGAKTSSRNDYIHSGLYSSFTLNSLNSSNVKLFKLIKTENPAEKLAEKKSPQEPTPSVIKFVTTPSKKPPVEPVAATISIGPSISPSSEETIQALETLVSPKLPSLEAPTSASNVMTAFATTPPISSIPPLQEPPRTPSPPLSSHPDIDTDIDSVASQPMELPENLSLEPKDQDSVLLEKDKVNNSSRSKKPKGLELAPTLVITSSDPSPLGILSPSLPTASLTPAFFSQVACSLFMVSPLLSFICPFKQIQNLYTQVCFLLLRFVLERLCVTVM
Particulars: protein: recombinant; tags: N-terminal GST; dsDNA, one strand shown. The method, boiled down: as §1

The target in another test is T4, ETV2 (Homo sapiens, UniProt O00321 1-342).
T4 sequence: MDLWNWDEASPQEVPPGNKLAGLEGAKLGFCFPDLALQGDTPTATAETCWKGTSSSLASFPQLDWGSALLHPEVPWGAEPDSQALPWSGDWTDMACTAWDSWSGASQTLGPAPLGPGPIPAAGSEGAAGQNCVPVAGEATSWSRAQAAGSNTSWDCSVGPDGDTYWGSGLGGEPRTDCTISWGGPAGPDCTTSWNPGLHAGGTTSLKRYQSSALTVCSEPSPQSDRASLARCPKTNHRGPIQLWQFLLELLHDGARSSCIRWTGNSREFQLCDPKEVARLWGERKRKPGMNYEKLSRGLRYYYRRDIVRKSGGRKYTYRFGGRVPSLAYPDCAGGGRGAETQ
Particulars: protein: recombinant; tags: N-terminal GST; dsDNA, one strand shown. The method, boiled down:
as §1

For a further test, the target named is T5, ELF3 (Homo sapiens, UniProt P78545 1-371).
T5 sequence: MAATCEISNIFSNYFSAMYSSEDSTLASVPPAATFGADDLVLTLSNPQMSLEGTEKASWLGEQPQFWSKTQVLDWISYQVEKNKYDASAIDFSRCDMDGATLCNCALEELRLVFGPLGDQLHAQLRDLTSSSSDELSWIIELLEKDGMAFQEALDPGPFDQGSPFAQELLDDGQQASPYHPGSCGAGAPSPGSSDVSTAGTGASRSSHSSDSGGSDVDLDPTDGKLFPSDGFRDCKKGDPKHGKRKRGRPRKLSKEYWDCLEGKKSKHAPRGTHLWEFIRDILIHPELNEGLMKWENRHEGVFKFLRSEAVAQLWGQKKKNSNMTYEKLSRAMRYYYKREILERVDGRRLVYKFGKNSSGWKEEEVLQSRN
Particulars: protein: recombinant; tags: N-terminal GST; dsDNA, one strand shown. The method, boiled down:
as §1

Another test deals with CRX (Homo sapiens, UniProt O43186 1-299). Particulars: protein: recombinant; tags: N-terminal GST; dsDNA, one strand shown. The essentials: as §1
The next test deals with ETV1 (Homo sapiens, UniProt P50549 1-477). Particulars: protein: recombinant; tags: N-terminal GST; dsDNA, one strand shown. The method, boiled down: as §1
The target of a further test is T6, ERF (Homo sapiens, UniProt P50548 1-548).
T6 sequence: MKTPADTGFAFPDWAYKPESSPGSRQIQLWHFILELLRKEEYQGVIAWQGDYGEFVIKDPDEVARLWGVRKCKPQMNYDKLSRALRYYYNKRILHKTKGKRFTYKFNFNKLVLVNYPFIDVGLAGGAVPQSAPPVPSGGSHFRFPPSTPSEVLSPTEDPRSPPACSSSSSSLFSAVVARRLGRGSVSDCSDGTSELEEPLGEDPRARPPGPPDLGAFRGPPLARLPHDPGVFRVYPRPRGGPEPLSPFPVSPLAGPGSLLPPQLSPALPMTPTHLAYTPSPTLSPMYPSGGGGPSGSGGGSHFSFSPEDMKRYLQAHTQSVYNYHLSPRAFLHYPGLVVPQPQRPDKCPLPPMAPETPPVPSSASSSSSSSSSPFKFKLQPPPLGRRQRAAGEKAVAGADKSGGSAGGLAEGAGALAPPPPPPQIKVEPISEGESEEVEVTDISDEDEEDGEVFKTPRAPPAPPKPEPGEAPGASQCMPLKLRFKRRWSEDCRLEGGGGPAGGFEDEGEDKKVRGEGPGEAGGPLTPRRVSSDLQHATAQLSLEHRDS
Particulars: protein: recombinant; tags: N-terminal GST; dsDNA, one strand shown. The essentials:
as §1

The next test has as its target T7, ETV3L (Homo sapiens, UniProt Q6ZN32 1-361).
T7 sequence: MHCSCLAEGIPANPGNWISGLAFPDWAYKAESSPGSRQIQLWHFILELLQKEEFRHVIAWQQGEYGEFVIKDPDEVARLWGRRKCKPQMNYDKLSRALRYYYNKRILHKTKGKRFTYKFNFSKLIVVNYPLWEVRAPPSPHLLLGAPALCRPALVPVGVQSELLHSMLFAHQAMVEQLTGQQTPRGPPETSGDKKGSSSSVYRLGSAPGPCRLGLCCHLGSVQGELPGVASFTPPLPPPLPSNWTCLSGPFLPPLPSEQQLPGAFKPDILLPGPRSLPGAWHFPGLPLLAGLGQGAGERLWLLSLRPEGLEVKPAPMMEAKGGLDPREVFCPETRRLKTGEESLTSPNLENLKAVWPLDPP
Particulars: protein: recombinant; tags: N-terminal GST; dsDNA, one strand shown. The method, boiled down: as §1

The target of another test is T8, ETS2 (Homo sapiens, UniProt P15036 1-469).
T8 sequence: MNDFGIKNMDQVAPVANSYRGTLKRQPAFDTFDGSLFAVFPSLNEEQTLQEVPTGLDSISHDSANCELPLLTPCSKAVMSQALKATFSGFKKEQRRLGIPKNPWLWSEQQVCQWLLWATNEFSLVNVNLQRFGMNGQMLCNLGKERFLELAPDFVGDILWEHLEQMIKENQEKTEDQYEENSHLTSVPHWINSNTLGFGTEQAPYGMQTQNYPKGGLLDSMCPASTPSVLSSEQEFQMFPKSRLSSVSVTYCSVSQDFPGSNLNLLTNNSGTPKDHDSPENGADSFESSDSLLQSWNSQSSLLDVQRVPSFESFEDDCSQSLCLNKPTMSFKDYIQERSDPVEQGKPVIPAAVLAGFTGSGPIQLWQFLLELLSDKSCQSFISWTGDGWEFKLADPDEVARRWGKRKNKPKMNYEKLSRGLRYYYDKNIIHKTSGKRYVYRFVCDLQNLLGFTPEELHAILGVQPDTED
Particulars: protein: recombinant; tags: N-terminal GST; dsDNA, one strand shown. The method, boiled down:
as §1

Another test has as its target T9, SPDEF (Homo sapiens, UniProt O95238 1-335).
T9 sequence: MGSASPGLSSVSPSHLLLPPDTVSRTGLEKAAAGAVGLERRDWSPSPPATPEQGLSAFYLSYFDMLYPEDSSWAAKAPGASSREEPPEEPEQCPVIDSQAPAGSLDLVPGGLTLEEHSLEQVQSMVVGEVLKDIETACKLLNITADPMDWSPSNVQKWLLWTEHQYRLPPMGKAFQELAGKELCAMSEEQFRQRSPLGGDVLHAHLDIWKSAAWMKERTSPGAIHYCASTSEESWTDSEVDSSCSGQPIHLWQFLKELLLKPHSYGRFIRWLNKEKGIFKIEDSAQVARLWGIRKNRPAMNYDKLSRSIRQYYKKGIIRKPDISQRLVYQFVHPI
Particulars: protein: recombinant; tags: N-terminal GST; dsDNA, one strand shown. The method, boiled down: as §1

Another test deals with T10, ETV7 (Homo sapiens, UniProt Q9Y603 1-341).
T10 sequence: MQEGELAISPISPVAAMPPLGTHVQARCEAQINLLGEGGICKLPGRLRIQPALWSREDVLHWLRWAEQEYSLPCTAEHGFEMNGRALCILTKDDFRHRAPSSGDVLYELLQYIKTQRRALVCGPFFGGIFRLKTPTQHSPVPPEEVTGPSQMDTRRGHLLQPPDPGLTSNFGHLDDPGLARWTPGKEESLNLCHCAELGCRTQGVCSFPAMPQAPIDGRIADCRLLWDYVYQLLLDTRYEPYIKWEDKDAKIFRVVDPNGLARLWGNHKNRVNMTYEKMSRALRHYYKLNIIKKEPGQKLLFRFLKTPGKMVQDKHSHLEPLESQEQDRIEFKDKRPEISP
Particulars: protein: recombinant; tags: N-terminal GST; dsDNA, one strand shown. The essentials: as §1

In a further test the target is T11, ELF5 (Homo sapiens, UniProt Q9UKW6-2 1-255).
T11 sequence: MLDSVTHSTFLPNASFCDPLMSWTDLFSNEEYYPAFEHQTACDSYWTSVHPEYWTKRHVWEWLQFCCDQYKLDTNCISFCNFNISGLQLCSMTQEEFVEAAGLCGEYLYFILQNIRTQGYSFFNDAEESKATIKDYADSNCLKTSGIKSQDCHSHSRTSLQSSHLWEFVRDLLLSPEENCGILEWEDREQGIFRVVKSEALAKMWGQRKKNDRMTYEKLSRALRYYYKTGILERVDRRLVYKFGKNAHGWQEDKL
Particulars: protein: recombinant; tags: N-terminal GST; dsDNA, one strand shown. The essentials: as §1

For another test, the target named is T12, ETV3 (Homo sapiens, UniProt P41162-2 1-143).
T12 sequence: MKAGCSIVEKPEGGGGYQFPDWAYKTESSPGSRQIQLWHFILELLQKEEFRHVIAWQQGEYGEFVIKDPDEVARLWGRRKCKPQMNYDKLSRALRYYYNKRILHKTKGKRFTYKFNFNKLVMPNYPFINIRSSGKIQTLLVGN
Particulars: protein: recombinant; tags: N-terminal GST; dsDNA, one strand shown. The essentials:
as §1

Another test has as its target ETV6 (Homo sapiens, UniProt P41212 1-452). Particulars: protein: recombinant; tags: N-terminal GST; dsDNA, one strand shown. The essentials:
as §1

ETV1, sequence (P50549 whole entry): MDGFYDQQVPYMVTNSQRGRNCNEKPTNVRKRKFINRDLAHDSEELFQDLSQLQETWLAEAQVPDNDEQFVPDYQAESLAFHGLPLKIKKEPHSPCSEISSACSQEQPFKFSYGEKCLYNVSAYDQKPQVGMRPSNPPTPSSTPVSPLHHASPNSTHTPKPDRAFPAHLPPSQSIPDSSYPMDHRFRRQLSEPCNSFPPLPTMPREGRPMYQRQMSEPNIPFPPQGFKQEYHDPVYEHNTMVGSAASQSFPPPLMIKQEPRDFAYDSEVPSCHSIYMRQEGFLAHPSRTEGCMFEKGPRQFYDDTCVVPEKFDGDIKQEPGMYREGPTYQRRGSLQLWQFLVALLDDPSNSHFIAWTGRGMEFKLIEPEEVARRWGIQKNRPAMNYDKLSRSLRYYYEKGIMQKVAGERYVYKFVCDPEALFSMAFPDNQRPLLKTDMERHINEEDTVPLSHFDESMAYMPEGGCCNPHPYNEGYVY
ETV5, sequence (P41161 whole entry): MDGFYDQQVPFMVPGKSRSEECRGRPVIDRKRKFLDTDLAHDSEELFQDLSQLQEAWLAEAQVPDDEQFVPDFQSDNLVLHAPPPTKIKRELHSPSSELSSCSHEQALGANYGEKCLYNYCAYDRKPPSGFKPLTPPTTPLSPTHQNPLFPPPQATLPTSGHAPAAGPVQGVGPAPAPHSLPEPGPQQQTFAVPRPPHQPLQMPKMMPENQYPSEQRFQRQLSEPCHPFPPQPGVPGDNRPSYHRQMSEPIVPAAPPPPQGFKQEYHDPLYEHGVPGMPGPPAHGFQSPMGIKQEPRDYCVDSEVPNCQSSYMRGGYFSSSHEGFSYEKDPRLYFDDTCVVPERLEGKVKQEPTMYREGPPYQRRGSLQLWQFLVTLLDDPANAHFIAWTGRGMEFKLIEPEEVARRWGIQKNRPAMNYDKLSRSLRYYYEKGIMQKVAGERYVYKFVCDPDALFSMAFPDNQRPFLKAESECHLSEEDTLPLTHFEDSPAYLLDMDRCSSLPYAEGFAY
CRX, sequence (O43186 whole entry): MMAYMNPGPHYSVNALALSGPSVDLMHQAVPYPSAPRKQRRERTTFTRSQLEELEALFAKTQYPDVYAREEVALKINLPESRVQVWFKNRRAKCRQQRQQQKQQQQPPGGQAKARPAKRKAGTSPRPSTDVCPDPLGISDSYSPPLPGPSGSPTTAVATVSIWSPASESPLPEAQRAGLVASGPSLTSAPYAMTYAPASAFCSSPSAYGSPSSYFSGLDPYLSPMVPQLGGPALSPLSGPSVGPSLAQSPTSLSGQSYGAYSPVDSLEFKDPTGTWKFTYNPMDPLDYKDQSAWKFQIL
ELF4, sequence (Q99607 whole entry): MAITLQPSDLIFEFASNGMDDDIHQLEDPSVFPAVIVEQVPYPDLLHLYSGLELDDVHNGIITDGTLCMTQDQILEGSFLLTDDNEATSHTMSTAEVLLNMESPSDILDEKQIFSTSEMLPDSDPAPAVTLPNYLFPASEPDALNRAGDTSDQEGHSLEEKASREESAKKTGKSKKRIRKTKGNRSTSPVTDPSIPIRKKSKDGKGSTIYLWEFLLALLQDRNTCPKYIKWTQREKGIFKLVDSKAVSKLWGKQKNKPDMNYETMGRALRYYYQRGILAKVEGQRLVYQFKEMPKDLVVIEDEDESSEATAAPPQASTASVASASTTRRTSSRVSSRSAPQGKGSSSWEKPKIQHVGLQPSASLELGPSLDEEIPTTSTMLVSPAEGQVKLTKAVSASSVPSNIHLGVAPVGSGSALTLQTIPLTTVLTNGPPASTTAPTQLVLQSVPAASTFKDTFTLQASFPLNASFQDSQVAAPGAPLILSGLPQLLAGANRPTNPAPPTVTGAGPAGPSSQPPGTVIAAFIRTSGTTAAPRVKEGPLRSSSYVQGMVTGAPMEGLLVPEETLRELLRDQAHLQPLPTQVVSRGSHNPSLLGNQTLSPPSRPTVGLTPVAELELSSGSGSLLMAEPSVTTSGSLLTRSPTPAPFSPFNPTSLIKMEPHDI
HSF1, sequence (Q00613 whole entry): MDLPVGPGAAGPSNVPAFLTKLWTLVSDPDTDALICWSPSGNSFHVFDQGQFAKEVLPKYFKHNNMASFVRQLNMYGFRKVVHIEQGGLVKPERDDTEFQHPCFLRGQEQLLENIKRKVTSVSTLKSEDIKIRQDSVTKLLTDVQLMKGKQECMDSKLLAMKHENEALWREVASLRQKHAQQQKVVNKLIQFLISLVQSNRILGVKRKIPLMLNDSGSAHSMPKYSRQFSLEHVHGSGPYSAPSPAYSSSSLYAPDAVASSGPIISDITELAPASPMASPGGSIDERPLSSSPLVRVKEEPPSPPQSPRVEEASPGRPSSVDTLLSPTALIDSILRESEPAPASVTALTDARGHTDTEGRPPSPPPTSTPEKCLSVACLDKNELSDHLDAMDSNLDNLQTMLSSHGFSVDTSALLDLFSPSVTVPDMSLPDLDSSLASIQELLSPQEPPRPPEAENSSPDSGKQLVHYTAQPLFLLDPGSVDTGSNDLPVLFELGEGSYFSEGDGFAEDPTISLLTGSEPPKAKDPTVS
ETV6, sequence (P41212 whole entry): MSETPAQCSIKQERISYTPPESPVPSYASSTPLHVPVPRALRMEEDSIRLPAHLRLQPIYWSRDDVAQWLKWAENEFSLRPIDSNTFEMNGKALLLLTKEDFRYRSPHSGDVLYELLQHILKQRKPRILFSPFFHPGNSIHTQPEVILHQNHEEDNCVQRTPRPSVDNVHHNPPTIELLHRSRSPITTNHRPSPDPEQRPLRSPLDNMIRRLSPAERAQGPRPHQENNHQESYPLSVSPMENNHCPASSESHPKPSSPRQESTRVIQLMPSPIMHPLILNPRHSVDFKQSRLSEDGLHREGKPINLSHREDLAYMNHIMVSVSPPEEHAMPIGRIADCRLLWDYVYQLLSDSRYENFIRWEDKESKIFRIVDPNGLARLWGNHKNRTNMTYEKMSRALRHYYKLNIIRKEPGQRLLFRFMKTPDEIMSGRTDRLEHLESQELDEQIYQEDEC

For CTCTCT, the binding signal was 1.67 fold enrichment (6-mer frequency, TF over GST control) with FEV; 1.57 fold enrichment (6-mer frequency, TF over GST control) with ETV5; 1.69 fold enrichment (6-mer frequency, TF over GST control) with HSF1; 1.77 fold enrichment (6-mer frequency, TF over GST control) in the test with SPIC; 1.74 fold enrichment (6-mer frequency, TF over GST control) with ELF4; 1.74 fold enrichment (6-mer frequency, TF over GST control) with ELK4. For the same sequence, the binding signal is 1.63 fold enrichment (6-mer frequency, TF over GST control) with ETV2; 1.58 fold enrichment (6-mer frequency, TF over GST control) with ELF3; 1.5 fold enrichment (6-mer frequency, TF over GST control) with CRX; 1.49 fold enrichment (6-mer frequency, TF over GST control) with ETV1; 1.63 fold enrichment (6-mer frequency, TF over GST control) in the test with ERF; 1.6 fold enrichment (6-mer frequency, TF over GST control) with ETV3L. The binding signal in the test with ETS2 was 1.43 fold enrichment (6-mer frequency, TF over GST control); with SPDEF, 1.59 fold enrichment (6-mer frequency, TF over GST control); in the test with ETV7 it was 1.56 fold enrichment (6-mer frequency, TF over GST control); with ELF5, 1.41 fold enrichment (6-mer frequency, TF over GST control); with ETV3, 1.68 fold enrichment (6-mer frequency, TF over GST control); in the test with ETV6 it was 1.59 fold enrichment (6-mer frequency, TF over GST control).
